PubChem BioAssay AID1159580 (chemical genetic matrix, 2015)
“And” between values parts separate entries of the source, which are not always exact repeats. Equal entries are not always repeated. Among all 5,500 compounds or so, about 2,000 (36%) were called active. About 18% were inconclusive and are not listed. Rule as the data show it: active = normalized growth mostly below about 0.91 (no sharp cut-off); inconclusive = no clear call, values can overlap the other calls; inactive = mostly above about 0.92. This is one part of the list.

Assay: chemical genetic growth profiling, strain panel (AID 1159580);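 also: tested at 20 µM; growth read once vehicle control cultures reached saturation at 30 °C; 1 = growth at the plate median or of vehicle wells; lower values mean less growth of the strain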
Details: S. cerevisiae deletion strains, growth OD

Measured: normalized growth

Nc1ccc(S(=O)(=O)NC(=O)c2ccccc2)cc1
inactive: locus YAL013W, strain DEP1, stronger effect = lower value 1.01 | locus YAL021C, strain ccr4, stronger effect = lower value 0.985 | locus YAL026C, strain drs2, stronger effect = lower value 1 | locus YAL030W, strain snc1, stronger effect = lower value 1.01 | locus YBL061C, strain skt5, stronger effect = lower value 0.99 | locus YBR009C, strain hhf1, stronger effect = lower value 0.959 | locus YBR021W, strain FUR4, stronger effect = lower value 1.04 | locus YBR023C, strain chs3, stronger effect = lower value 0.995 | locus YBR171W, strain sec66, stronger effect = lower value 0.992 | locus YBR229C, strain ROT2, stronger effect = lower value 1.01 | locus YBR231C, strain swc5, stronger effect = lower value 0.992 | locus YBR279W, strain paf1, stronger effect = lower value 0.985 | locus YCL011C, strain gbp2, stronger effect = lower value 1 | locus YCL016C, strain dcc1, stronger effect = lower value 1.01 | locus YCL029C, strain bik1, stronger effect = lower value 1.02 | locus YCL061C, strain MRC1, stronger effect = lower value 0.979 | locus YCL069W, strain vba3, stronger effect = lower value 0.968 | locus YCR088W, strain abp1, stronger effect = lower value 0.978 | locus YDL005C, strain med2, stronger effect = lower value 0.992 | locus YDL035C, strain GPR1, stronger effect = lower value 1.01 | locus YDL040C, strain nat1, stronger effect = lower value 0.998 | locus YDL074C, strain BRE1, stronger effect = lower value 1.01 | locus YDL101C, strain DUN1, stronger effect = lower value 1.01 | locus YDL134C, strain PPH21, stronger effect = lower value 1.02 | locus YDL185W, strain tfp1, stronger effect = lower value 0.999 | locus YDL192W, strain arf1, stronger effect = lower value 1.02 | locus YDR001C, strain nth1, stronger effect = lower value 0.975 | locus YDR069C, strain doa4, stronger effect = lower value 0.973 | locus YDR101C, strain arx1, stronger effect = lower value 1.02 | locus YDR137W, strain rgp1, stronger effect = lower value 0.959 | locus YDR159W, strain sac3, stronger effect = lower value 0.948 | locus YDR162C, strain NBP2, stronger effect = lower value 1 | locus YDR195W, strain ref2 0.957 | locus YDR297W, strain sur2, stronger effect = lower value 0.997 | locus YDR318W, strain mcm21, stronger effect = lower value 1.03 | locus YDR334W, strain swr1, stronger effect = lower value 0.934 | locus YDR335W, strain msn5, stronger effect = lower value 0.985 | locus YDR388W, stronger effect = lower value 1.02 | locus YDR392W, strain spt3, stronger effect = lower value 1.01 | locus YDR502C, strain sam2, stronger effect = lower value 1.03 | locus YEL003W, strain gim4, stronger effect = lower value 0.99 | locus YEL037C, strain rad23, stronger effect = lower value 0.988 | locus YEL061C, strain CIN8 (second series), stronger effect = lower value 0.993 | locus YEL061C, strain CIN8, stronger effect = lower value 1.01 | locus YER015W, strain faa2, stronger effect = lower value 0.998 | locus YER016W, strain bim1, stronger effect = lower value 0.974 | locus YER110C, stronger effect = lower value 1.03 | locus YER111C, strain swi4, stronger effect = lower value 1.01 | locus YER155C, strain BEM2 (second series), stronger effect = lower value 1.02 | locus YER155C, strain BEM2, stronger effect = lower value 1.01 | locus YER167W, strain BCK2, stronger effect = lower value 1 | locus YFR010W, strain ubp6, stronger effect = lower value 0.951 | locus YGL078C, strain dbp3, stronger effect = lower value 1.02 | locus YGL086W, strain mad1, stronger effect = lower value 1.01 | locus YGL167C, strain pmr1, stronger effect = lower value 0.964 | locus YGL173C, strain kem1, stronger effect = lower value 0.986 | locus YGL227W, strain vid30, stronger effect = lower value 0.967 | locus YGL240W, strain doc1, stronger effect = lower value 0.998 | locus YGL248W, strain PDE1, stronger effect = lower value 1 | locus YGL253W, strain hxk2, stronger effect = lower value 0.989 | locus YGR135W, strain pre9, stronger effect = lower value 1.02 | locus YGR252W, strain gcn5, stronger effect = lower value 0.997 | locus YHR013C, strain ard1, stronger effect = lower value 0.98 | locus YHR027C, strain rpn1, stronger effect = lower value 0.993 | locus YHR030C, strain SLT2, stronger effect = lower value 1.01 and 0.995 | locus YHR079C, strain IRE1 (second series), stronger effect = lower value 1.01 | locus YHR079C, strain IRE1, stronger effect = lower value 0.98 | locus YHR094C, strain hxt1, stronger effect = lower value 1.01 | locus YHR129C, strain ARP1, stronger effect = lower value 0.996 | locus YHR142W, strain chs7, stronger effect = lower value 0.997 | locus YHR200W, strain rpn10, stronger effect = lower value 1.02 | locus YIL066C, strain RNR3, stronger effect = lower value 1.01 | locus YIL073C, strain SPO22, stronger effect = lower value 1.06 | locus YIL125W, strain kgd1, stronger effect = lower value 1.01 | locus YIR030C, strain dcg1, stronger effect = lower value 1.02 | locus YJL092W, strain hpr5, stronger effect = lower value 0.993 | locus YJL095W, strain BCK1 (second series), stronger effect = lower value 0.996 | locus YJL095W, strain BCK1, stronger effect = lower value 0.994 and 0.999 | locus YJL115W, strain asf1, stronger effect = lower value 0.999 | locus YJL129C, strain trk1, stronger effect = lower value 0.983 | locus YJL134W, strain LCB3, stronger effect = lower value 1.01 | locus YJL154C, strain vps35, stronger effect = lower value 0.99 | locus YJL164C, strain tpk1, stronger effect = lower value 0.979 | locus YJL166W, strain qcr8, stronger effect = lower value 0.983 | locus YJL168C, strain set2, stronger effect = lower value 1.01 | locus YJL187C, strain SWE1 (second series), stronger effect = lower value 1.01 | locus YJL187C, strain SWE1, stronger effect = lower value 0.992 | locus YJR043C, strain POL32, stronger effect = lower value 1.01
